The whole screen tested about 3,300 compounds, of which about 50 (2%) were called active. Not all results are given here. Entries with a potency or affinity are not part of this list. Values without a mark were called inactive.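 How the source made its calls: active means concentration giving half-maximal inhibition at or below 20 micromolar; inactive means half-maximal concentration above 20 micromolar, or not dose tested.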

The nature of the assay: cytotoxicity toward Jurkat T cells, primary screen, cell-based, Jurkat E6.1, NIH starter set (AID 364).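 Further: 100% = cells treated with 4 µM doxorubicin.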 To be noted: Jurkat E6.1 viability, ATP luminescence, 48 h; at 4 µM; stronger effect = higher value.
Usually inhibition stands for the change of the read-out against control, counted positive when it falls. Consider `c1ccc(OCc2nn3c(-c4cccnc4)nnc3s2)cc1`, for which the inhibition is -5.4%.

For the compound `CN(Cc1ccccc1)c1ncnc2ccc(Br)cc12`, the inhibition is 7.2%.

Take `Clc1ccc(-n2ncc3c(NCc4cccs4)ncnc32)cc1`: the inhibition is 18.1%.

Turning to `c1ccc(N2CCN(c3nc(NCc4ccco4)c4ccccc4n3)CC2)cc1`, the inhibition is 2.5%.

On to `Clc1ccc(-n2ncc3c(NCc4ccccn4)ncnc32)cc1`, for which the inhibition is 5.5%.

For `Oc1ccccc1-c1nc(NCc2ccco2)c2ccccc2n1`, the inhibition is -6.1%.

Consider `CCN(CC)CCCn1c(C)cc2c(c1=O)C(c1ccc(OC)c(OC)c1OC)C(C#N)=C(N)O2` (stereo not given), for which the inhibition was 1.4%.

For `CCCOc1cccc(C2/C(=C(/O)c3ccccc3)C(=O)C(=O)N2CCN(C)C)c1` (stereo not given), the inhibition was 2.5%.

`O=C(c1coc(=O)c(Br)c1)N1CCOCC1`: the inhibition was 7.3%.

Consider `COc1cccc(-c2nc(N3CCCCC3C)c3ccccc3n2)c1O` (stereo not given), for which the inhibition is -2%.

Turning to `Cc1nc(NS(=O)(=O)c2ccccc2)sc1NC(=O)OCCN(C)C`, the inhibition is 9.6%.

Turning to `COC(=O)C1=C(N)Oc2cc(C)oc(=O)c2C1c1ccncc1` (stereo not given), the inhibition is -9.1%.

For `O=C(O)CCc1nn2cc(-c3ccccc3)nc2[nH]c1=O`, the inhibition is -5.8%.

In the case of `Cc1cc(C)n(CC(=O)c2ccccc2)c(=O)c1C#N`, the inhibition is -17.6%.

Take `O=c1[nH]c2sc3c(c2c(=O)n1Cc1ccccc1)CCC3`: the inhibition is 1.3%.

`COc1ccc(C2=CC(c3cccc(OC)c3)n3nnnc3N2)cc1` (stereo not given): the inhibition is -8.6%.

As to `COc1cccc(C2=CC(c3ccc(N(C)C)cc3)n3nnnc3N2)c1` (stereo not given), the inhibition was -9.6%.

Turning to `Cc1nc(SC2C=CS(=O)(=O)C2)n[nH]1` (stereo not given), the inhibition was -8.6%.

With `CCCCNC1=C(Br)C(=O)CC(C)(C)C1`, the inhibition was -3.7%.

`Cn1c(Cn2cnc3ccccc32)nc2ccccc21`: the inhibition is 2.8%.

Consider `CC(C(=O)N1CCOCC1)N1C(=O)c2ccccc2C1=O` (stereo not given), for which the inhibition was -0.7%.

For `O=c1c(C=NCCCn2ccnc2)c(-c2ccccc2)[nH]n1-c1nc2ccccc2s1`, the inhibition is -4.4%.

Take `OCCNc1ncnc2c1c(-c1ccccc1)c(-c1ccccc1)n2Cc1ccco1`: the inhibition is 11.5%.

`CCCOc1cccc(CN2CCCCC2c2cccnc2)c1` (stereo not given): the inhibition was 0.8%.

With `CNC(=O)C1CC(=O)N(Cc2ccccc2)C(=Nc2ccc(OC)cc2)S1` (stereo not given), the inhibition is -6.1%.

Consider `CCOc1ccc2nc(SCC(=O)Nc3ncccn3)[nH]c2c1`, for which the inhibition was -1.3%.

For `CCCCOC(=O)CCc1nc2ccccc2[nH]1`, the inhibition was 0.2%.

As to `CCCCOC(=O)Nc1ccc(S(=O)(=O)Nc2nc(C)cc(C)n2)cc1`, the inhibition is 6.7%.

As for `COCCNc1oc(-c2ccc(Cl)cc2)nc1C#N`, the inhibition is 2.9%.

`CCN(CC)CCCN1C(=O)C(=O)/C(=C(/O)c2ccc(C)cc2)C1c1ccccn1` (stereo not given): the inhibition is -5.6%.

`CCCNc1ncnc2c1cnn2-c1ccc(OC)cc1`: the inhibition was -3.3%.

Consider `CCOc1ccc(CC2CC(=O)NC2=O)cc1` (stereo not given), for which the inhibition is -9.7%.

Take `Cc1cn([C@H]2C=C[C@@H](CO)O2)c(=O)[nH]c1=O`: the inhibition is -6.6%.

With `Cc1cn([C@H]2C[C@H](N=[N+]=[N-])[C@@H](CO)O2)c(=O)[nH]c1=O`, the inhibition is 0.1%.

On to `Cn1cc(C(=O)NCN2CCCCC2)c2ccccc21`, for which the inhibition is -0.4%.

Turning to `CC(C)c1nc(NCC2CCCO2)c(C#N)c2c1COC(C)(C)C2` (stereo not given), the inhibition is 9.3%.

In the case of `Nc1nnnn1/N=C/c1ccco1`, the inhibition is 8%.

As for `CCc1nc(N2CCCC2)c(C#N)c2c1CCCC2`, the inhibition was 2.4%.

Take `COc1ccc(Nc2oc(-c3cccs3)nc2C#N)cc1`: the inhibition is 9.1%.

Take `O=C1CCCN1c1ccc(S(=O)(=O)NCc2ccco2)cc1`: the inhibition was 7.4%.

Take `COc1ccc(N2CC(=O)N(c3ccc(OC)c(OC)c3)CC2=O)cc1OC`: the inhibition is -0.2%.

Take `NC(=O)c1cc(-c2ccccc2)nc(Oc2ccccc2)n1`: the inhibition was 16.2%.

Consider `CC(C)Oc1ccc(/C(O)=C2/C(=O)C(=O)N(CCN3CCOCC3)C2c2ccccc2)cc1` (stereo not given), for which the inhibition is -8.3%.

For `CCOc1cc(CN2CCOCC2)cc(C(C)=O)c1`, the inhibition was 3.2%.

Regarding `Cn1c(N)c(C#N)c(C#N)c1-c1ccccc1`, the inhibition was -0.9%.

Regarding `CCCCCOC(=O)Cc1c(C)nc(-c2ccccc2)[nH]c1=O`, the inhibition is 3.9%.

`COc1ccc(C(=O)CCN2CCCCCC2)cc1`: the inhibition is -4.7%.

On to `COc1ccc(C(O)C(CN2CCOCC2)c2ccccc2)cc1` (stereo not given), for which the inhibition was -2.1%.

Regarding `CCCCCCSC1=C(C#N)C(c2ccccc2)CC(=O)N1` (stereo not given), the inhibition was -7%.

Take `C=C(C)CSC1=C(C#N)C(c2ccsc2)CC(=O)N1` (stereo not given): the inhibition is 8.6%.

Turning to `CN1C2C=C3C(C#N)=C(N)C(C#N)(C#N)[C@@H](c4ccc(Cl)cc4)[C@@H]3C1CC2` (stereo not given in full), the inhibition is 1.6%.

With `CCOc1cccc(C2C(C#N)=C(N)Oc3cc(C)oc(=O)c32)c1OCC` (stereo not given), the inhibition was -9.9%.

In the case of `O=C(NCc1cccnc1)NC(C(F)(F)F)C(F)(F)F`, the inhibition was -8.9%.

For `CCSc1nnc(NC(=O)NC(CC)(C(F)(F)F)C(F)(F)F)s1`, the inhibition is -11.5%.

As for `CCC(NC(=O)Nc1nccs1)(C(F)(F)F)C(F)(F)F`, the inhibition was -5%.

Turning to `O=C(NCC(F)(F)F)Nc1nnc(C(F)(F)F)s1`, the inhibition was -6.7%.

Turning to `CC(NC(=O)Nc1nccs1)(C(F)(F)F)C(F)(F)F`, the inhibition is -6.2%.

In the case of `COCCCn1c(C)nc2c(c1=O)c1nc3ccccc3nc1n2CCc1ccccc1`, the inhibition was 4.1%.

As to `CC1CCCCN1C(=O)C12CCC(C)(/C(=N/O)C1)C2(C)C` (stereo not given), the inhibition is -9.3%.

For the compound `CCOC(=O)C1=C(N)c2ccccc2CC1C(C)C` (stereo not given), the inhibition is 7%.

With `COc1cccc(C2C(C#N)=C(N)Oc3cc(C)[nH]c(=O)c32)c1OC` (stereo not given), the inhibition was 7.3%.

As to `COc1cc(C2C(C#N)=C(N)Oc3cc(C)n(CCN4CCOCC4)c(=O)c32)cc(OC)c1OC` (stereo not given), the inhibition is -2.9%.

For the compound `COc1ccc(-c2cc3nc4n(c(=O)c3s2)CCOC4)cc1`, the inhibition is 4.7%.

In the case of `COc1cc(NC(=O)NC(C)(C(F)(F)F)C(F)(F)F)cc(OC)c1OC`, the inhibition was -6.8%.

With `OCCOCCNc1ncnc2c1cnn2-c1ccc(Cl)cc1`, the inhibition was 3.8%.

For the origin of these results see PubChem BioAssay AID364 (The Scripps Research Institute Molecular Screening Center, 2006).
